According to PubChem BioAssay AID624415 (National Center for Advancing Translational Sciences (NCATS), 2012):
Among all 390,000 compounds or so, about 60 (0.02%) were called active. No stated cut-off is given here; in the data, active means activity change below about -50%; inconclusive means between about -30% and that limit; inactive means weaker than that. This excerpt belongs to a sample that is enriched for actives.

target: Mucolipin-1 (Homo sapiens) (UniProt Q9GZU1); test: qHTS for Inhibitors of the Human Mucolipin Transient Receptor Potential 1 (TRPML1); conditions: TRPML1-inducible cells, Ca2+ dye fluorescence, FDSS; active compounds read low; inhibition of EC80 agonist-evoked calcium signal;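 further: stimulus is agonist 54-4 at its EC80 concentration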
Sequence (Q9GZU1 whole entry, looked up, the tested form may be a part): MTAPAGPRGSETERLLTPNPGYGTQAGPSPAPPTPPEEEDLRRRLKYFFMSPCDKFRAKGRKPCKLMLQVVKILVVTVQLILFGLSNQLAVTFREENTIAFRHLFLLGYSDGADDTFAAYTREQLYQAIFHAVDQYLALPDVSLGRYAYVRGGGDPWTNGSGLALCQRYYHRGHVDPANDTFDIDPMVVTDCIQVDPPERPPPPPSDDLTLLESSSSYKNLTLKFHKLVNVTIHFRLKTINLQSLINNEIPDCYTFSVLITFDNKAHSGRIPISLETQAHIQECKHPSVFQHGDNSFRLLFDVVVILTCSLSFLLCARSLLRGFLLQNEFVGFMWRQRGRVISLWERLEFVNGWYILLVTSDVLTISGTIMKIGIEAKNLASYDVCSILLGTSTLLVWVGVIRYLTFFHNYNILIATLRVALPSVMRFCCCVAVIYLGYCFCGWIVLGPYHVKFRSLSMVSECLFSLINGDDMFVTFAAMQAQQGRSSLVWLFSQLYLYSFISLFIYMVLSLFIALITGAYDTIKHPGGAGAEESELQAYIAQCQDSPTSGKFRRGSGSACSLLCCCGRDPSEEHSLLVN
Excerpt: Mutations of human Mucolipin transient receptor potential 1 (TRPML1) cause type IV mucolipidosis (ML4), a devastating neurodegenerative disease in young children. […] Currently, there is no treatment for ML4. […] Under physiological conditions, TRPMLs regulate membrane trafficking by transducing information about PI(3,5)P2 levels into changes in juxtaorganellar Ca2+, thereby triggering membrane fusion/fission events in the late endocytic pathways (endolysosomal trafficking). In addition, TRPML1 mediates release of Fe2+ from late endosomes and lysosomes, which is essential for cellular iron metabolism. Thus, impaired ion (Ca2+ and Fe2+) homeostasis underlies lysosomal dysfunction and ML4 phenotypes. In ML4 cells, the problem is twofold. First, defective Ca2+-dependent membrane trafficking due to TRPML1-deficiency causes accumulation of lipids and other bio-materials in the lysosome. The second strike comes from the lysosomal iron overload (due to impairment of TRPML1's Fe2+ conductivity), which converts the accumulated materials into the nondegradable (resistant to lysosomal degradation) lipofuscin (also called aging pigment) in the lysosome. Lipofuscin accumulation dramatically compromises the functions of lysosomes.
Niemann-Pick type C (NPC) disease is another lysosome storage disease (LSD) with severe neurodegeneration during the childhood. Currently, there is no cure for NPC. […] Thus, TRPML1 is likely to be an essential regulator of lysosome ion homeostasis. We specifically hypothesize that stimulating TRPML1's Fe2+/Ca2+ channel activity in the lysosome using synthetic agonists can alleviate neurodegeneration associated with ML4 or NPC.
To this end, a high throughput screen was developed in a miniaturized format to screen against the Molecular Libraries Small Molecule Repository (MLSMR) to find small molecules that act either as inhibitors or agonist against the TRPML1 channel.
NIH Chemical Genomics Center [NCGC]
NIH Molecular Libraries Probe Centers Network [MLPCN]
Assay Submitter (PI): Haoxing Xu, University of Michigan Ann Arbor
TRPML1-DL cells are dissociated from flasks, counted and, brought up to a density of 500,000 cells per mL of media containing a 1X Tet inducer. Using a Multidrop Combi, 3 uL of this cell solution is dispensed to each well of a 1536 TC treated, black, clear bottom hi base plate for a final cell density of 1,500 cells per well. The assay plates are incubated overnight (approximately 16 hours) at 37 degrees C and 5% CO2. Using a Multidrop Combi, 2 uL of ABD Ca8 no wash dye plus quencher is added to each well. The assay plates incubate at room temperature in the dark for 45-90 minutes. The assay plate is read on the FDSS using the following protocol: 10 second baseline read, 23 nL of compounds and controls are added using 1536 pintool, agonist read for 110 seconds, 1 uL EC80 addition (4 uM final 54-4 diluted in media), antagonist read for 110 seconds.
On the % scale 0 is the no-effect control and ±100 the full control effect.

Activity change, negative = inhibition, inactive:
Cc1ccccc1C(=O)Nc1cc(C)c(O)c(-c2nc3ccccc3o2)c1 -18.1%
COc1ccc(CN2CCC(=O)c3ccccc3S2(=O)=O)cc1 -9.22%
CCc1ccc(S(=O)(=O)c2nnn3c2nc(NCc2ccccc2OC)c2cc(Cl)ccc23)cc1 11.3%
CC(=O)N1CCCc2cc(S(=O)(=O)N3CCC(C(=O)NCc4ccc(C)cc4)CC3)ccc21 23%
CCOc1ccc(S(=O)(=O)Nc2ccc3oc4c(c3c2)CC(C)CC4)cc1 (stereo not drawn) 2.72%
COc1cccc(CNC(=O)c2ccc3c(c2)N(Cc2ccc(C(F)(F)F)cc2)C(=O)c2ccccc2S3)c1OC 37.3%
CCn1c(C(=O)Nc2cc(Cl)ccc2C)cc2sc(Cl)cc21 16.9%
Cc1cc2c(cc1C)C(c1cccc(OC(C)C)c1)CC(=O)N2 (stereo not drawn) -6.57%
Cc1ccc2nc(CN3CCN(S(=O)(=O)c4ccc(C)c(C)c4)CC3)oc2c1 -6.53%
COc1ccc(-c2c3c(=O)n(C)c(=O)n(C)c3c3c(C)nc4ccccc4n23)cc1 -0.184%
O=C(CCS(=O)(=O)c1cc(Br)cc2c1N(C(=O)C1CC1)CC2)Nc1ccc(Br)cc1F -10.7%
CCCOc1ccc(C(=O)Nc2ccc3oc(-c4cccc(Cl)c4Cl)nc3c2)cc1 -2.03%
COc1c(Cl)cc(C(=O)N(Cc2ccccc2F)C2CCS(=O)(=O)C2)cc1Cl (stereo not drawn) -13.9%
Cc1ccc2c(=O)c(C(=O)c3ccc(F)cc3)cn(CC(=O)NC3CCCCC3)c2n1 -15.9%
Cc1ccccc1OCc1nc2c3cnn(-c4ccccc4F)c3ncn2n1 -5.46%
Cn1c(=O)c2c(nc(SCC(=O)Nc3ccc(F)cc3)n2Cc2ccc(Cl)cc2)n(C)c1=O 3.84%
COc1cc(OC)cc(-c2nc3nc(C)c(CCC(=O)Nc4ccccc4)c(C)n3n2)c1 -13.4%
CCC(=O)N1CCc2cc(Br)cc(S(=O)(=O)CCC(=O)N3CCN(c4ccc(F)cc4)CC3)c21 -21.4%
CCC(Sc1nnc(-c2ccc(OC)cc2)c(-c2ccc(OC)cc2)n1)C(=O)NC1CCCCC1 (stereo not drawn) -8.91%
CCOC(=O)c1cccc(NS(=O)(=O)c2cc(-c3cnc(C)o3)ccc2OC)c1 21%
Cc1cc(F)ccc1NC1(c2ccccc2)C(=O)c2ccccc2C1=O 2.11%
COc1ccc(Br)cc1C1C2C=CCC(C)C2C(=O)N1Cc1ccccc1 (stereo not drawn) 20.3%
COc1ccc(CNC(=O)c2ccc(NC(=O)N3CC4CCCN4c4ccccc43)cc2)cc1 (stereo not drawn) 12%
CSc1nc(=O)c2c(n1C)NC(=O)CC2c1ccccc1OC(C)C (stereo not drawn) -8.74%
C=C1CCN(C(CC(C)C)C(=O)NCc2cc(OC)c(OC)c(OC)c2)S(=O)(=O)c2ccccc21 (stereo not drawn) 6.7%
Cc1ccc(Cn2cnc3c(cnn3C(C)(C)C)c2=O)c(F)c1 38.8%
O=C(Nc1nc2c(s1)CCCC2)c1ccccc1F 7.29%
CCc1cc2c(-c3ccccc3)cc(=O)oc2c2c1OCN(Cc1ccc(C)cc1)C2 -21.9%
Cc1cccc2c1-c1sc(C(=O)Nc3ccc(F)cc3F)cc1CO2 18.7%
O=C(CS(=O)(=O)c1cccc2nsnc12)N1CCN(c2cccc(Cl)c2)CC1 -7.54%
Cc1ccc(CNC(=O)C2(C(F)(F)F)C/C(=C\CCO)CCCO2)o1 (stereo not drawn) -4.32%
Oc1ccc(Cl)cc1C1C=C(c2ccc3c(c2)OCO3)NC(c2c(F)cccc2Cl)N1 (stereo not drawn) -4.64%
COc1ccc(Br)cc1C1CC(=O)Nc2c1c(C)nn2-c1nc(C)cc(C)n1 (stereo not drawn) -2.53%
COc1ccc(NC(=O)c2cc3cc(C)ccc3n2C)cc1 -10.1%
Cc1ccc(NC(=O)Cc2ccc(NC(=O)N3CCCCc4ccccc43)cc2)cc1 8.17%
Cc1cc2c(cc3c(SCc4nc(-c5ccccc5)oc4C)nnc(C)n32)o1 11.7%
CC(=O)Nc1ccc(NC(=O)C2CCCN(S(=O)(=O)c3ccc4c(c3)CCCC(=O)N4)C2)cc1 (stereo not drawn) -7.84%
CCOc1ccc(C(=O)c2cn(Cc3ccc(F)cc3)c3ccc(F)cc3c2=O)cc1 34.7%
CCc1nc2onc(C)c2c(=O)n1CC(=O)O -8.95%
N#Cc1ccccc1Cn1cnc2nc3c(cc2c1=O)CCCC3 -15.7%
COc1ccc(NC(=O)NC(C)c2c(-n3cccc3)sc(C)c2C)cc1OC (stereo not drawn) 12.5%
CCC1=Nc2cc(C(=O)NCC(C)c3ccccc3)ccc2Sc2ccc(C)cc21 (stereo not drawn) 12%
C#CC(C)(CC)NC(=O)Cn1nnc(-c2ccc(OCc3c(F)cccc3Cl)cc2)n1 (stereo not drawn) -6.13%
COc1cc(NC(=O)Cn2nc(-c3ccc(C)c(C)c3)ccc2=O)cc(OC)c1 -17.3%
Cc1ccc(S(=O)(=O)N(CC(=O)Nc2ccc(Cl)cc2Cl)c2ccccc2C)cc1 59.9%
Cc1ccc(Cl)cc1N(C)C(=O)Cn1nc(Cc2cccnc2)c2ccccc2c1=O -7.38%
CCOC(=O)c1ccc(-c2ccc(/C=C(\C#N)C(=O)Nc3ccc(OCC)cc3)o2)cc1 10.3%
CCc1ccc(-n2nc(C)c3c(C)cc(=O)n(CC(=O)Nc4ccc(F)cc4C)c32)cc1 1.68%
Cc1cccc(N2CCN(C(=O)c3cnc(N4CCCC4)nc3C)CC2)c1C 12.6%
CCN(CC)/[N+]([O-])=N/OCOC(=O)Cc1c(C)n(C(=O)c2ccc(Cl)cc2)c2ccc(OC)cc12 37.6%
Cc1ccccc1C(=O)NCc1nc(-c2ccc(Cl)cc2)no1 -1.57%
Cc1ccccc1CNC(=O)CSc1nnc(C)c2c(C)n(-c3ccccc3)nc12 2.86%
CCc1nnc(SCc2nc(-c3cccc(C)c3)oc2C)c2cc3sc(C)cc3n12 -4.34%
Cc1cc(C)cc(NC(=O)Cc2csc(C)n2)c1 2.64%
CCN(Cc1ccccc1)S(=O)(=O)c1ccc2c(c1)CCCN2C(C)=O -2.82%
Cc1ccc(-c2cnc(C3CC3)o2)cc1S(=O)(=O)Nc1cccc(C)c1C 5.77%
CC(=O)N1CCCc2cc(S(=O)(=O)Nc3ccc(Cl)cc3F)ccc21 0.189%
Cc1cccc(Cn2c(=O)n(CCC(=O)NCCc3ccc(Cl)cc3)c(=O)c3sccc32)c1 -20.1%
Cn1nnnc1SCCCNCc1ccc(Cl)cc1 25.2%
CCc1ccc(S(=O)(=O)Nc2cc3c(C(=O)OCc4ccccc4)c(C)oc3c3ccccc23)cc1 28.4%
O=C(NCCS(=O)(=O)N1CCN(c2ccc(F)cc2)CC1)c1ccccc1Br -27.6%
COc1cc(OC)cc(C(=O)Nc2c(C(=O)Nc3ccc(F)cc3)oc3ccccc23)c1 -0.263%
CCn1cc2nc(SCc3ccccc3Cl)n(CCc3ccccc3)c(=O)c2n1 -16.2%
